Test results as given in PubChem BioAssay (NCI).
About 83,000 compounds went through this panel and 20% of them were active in at least one assay; those are over-represented in the sample as a whole.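 Growth was measured after 48 h exposure to one concentration of compound in 96-well plates. Values under 10 count as active.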 A number with no mark means an inactive call. Active and inactive are the calls of the source.

Test system: A498 renal
Experiment: NCI-60 one-dose screen, 48 h (100 = growth as untreated, 0 = no growth, -100 = all killed)
Settings: 10 µM unless noted

SMILES	growth
NC(=O)c1ncn2c(=O)n(CCF)nnc12	101%
Cc1csc(/N=C(N)/N=C(\N)c2cccc(C#N)c2)n1	69.4%
C=C(C)[C@@H]1CC[C@]2(COCCCNCCCN)CC[C@]3(C)[C@H](CC[C@@H]4[C@@]5(C)CC[C@H](O)C(C)(C)[C@@H]5CC[C@]43C)[C@@H]12	-16.1% (active)
O=C(/C=C/c1cccc(F)c1)c1cccc(OCCCOc2cccc(C(=O)/C=C/c3cccc(F)c3)c2)c1	90.8%
Cc1ccc(C(=O)CSc2nc3ccccc3c(=O)n2C)cc1	99.8%
Cc1ccc2c(n1)C(=O)C(Cl)=C(Nc1ccc(C#N)cc1)C2=O	61.6%
CC(C)(O)c1cncc(-c2ccc3ncc(C#N)c(N4CCc5cc(F)c(Cl)cc54)c3c2)c1	-18.3% (active)
